The whole screen tested about 16,000 compounds, of which about 4,000 (25%) were called active. Roughly 26% stayed inconclusive and do not appear here. Calls follow the shape of the dose curve; as a rule, active = well fitted curve in the direction sought with a large enough effect; inconclusive = small, poorly fitted or top-dose-only effect, or effect the other way; inactive = no such curve, though single readings can be large or run the other way. A selection follows.
Each molecule was assayed against Cytochrome P450 2C9 (Homo sapiens) (UniProt P11712) (assay: Cytochrome panel assay with activity outcomes). Conditions: recombinant CYP, pro-luciferin dealkylation, luminescence, p450-cyp2c9; series mostly up to 57.1 µM.
% is scaled to controls: 0 for no effect and ±100 for the full control effect.

Cytochrome P450 2C9 (Homo sapiens), sequence (P11712 whole entry, looked up): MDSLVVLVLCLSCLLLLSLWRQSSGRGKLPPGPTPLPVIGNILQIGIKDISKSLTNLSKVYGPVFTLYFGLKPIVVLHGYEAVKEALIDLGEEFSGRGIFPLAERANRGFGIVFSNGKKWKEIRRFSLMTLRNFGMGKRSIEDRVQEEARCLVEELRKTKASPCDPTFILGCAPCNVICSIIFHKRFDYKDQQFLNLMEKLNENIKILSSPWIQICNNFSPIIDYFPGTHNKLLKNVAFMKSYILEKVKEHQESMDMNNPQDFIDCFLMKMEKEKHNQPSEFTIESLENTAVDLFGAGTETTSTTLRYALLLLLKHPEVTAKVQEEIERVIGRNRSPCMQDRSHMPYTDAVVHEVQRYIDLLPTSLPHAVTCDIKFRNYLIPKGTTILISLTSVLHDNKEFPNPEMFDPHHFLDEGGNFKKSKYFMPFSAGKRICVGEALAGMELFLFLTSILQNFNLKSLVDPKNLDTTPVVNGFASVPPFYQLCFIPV

AC50, inactive:
O=C(O)/C(=C/c1c(C(=O)O)[nH]c2cc(Cl)cc(Cl)c12)c1ccccc1
CN1Cc2c(N)cccc2[C@H](c2ccccc2)C1
Cc1ccc(-n2c(-c3ccc(Br)cc3)c[n+]3c2CCc2ccc4cccnc4c2-3)cc1
CN1CCN(c2ncc3nc(-c4cccs4)c(=O)n(CCc4ccccc4)c3n2)CC1
COc1ccc(-c2ccc(N)[n+](CCCC(=O)O)n2)cc1
Cc1cc(N(CN2CCCC2=O)C(=O)c2ccc(F)cc2)no1
CC(=O)c1cc(C)ccc1OC(=O)CCN1C(=O)C2C3c4ccccc4C(c4ccccc43)C2C1=O (centres undefined)
CC(C)(C)C1CCC(OCC(O)CN2CCN(c3ccccc3)CC2)CC1 (centres undefined)
CC(NC(=O)CN1CCCC1)C12CC3CC(CC(C3)C1)C2 (centres undefined)
CCOC(=O)c1c(NC(=O)c2c(C)noc2C)sc2c1CCCCC2
O=C(C1CCN(S(=O)(=O)N2CCOCC2)CC1)N1CCN(Cc2ccccc2)CC1
COc1ccc(NC(=O)N2CC3(CCN(C(=O)c4c(C)noc4C)CC3)C2)cc1

AC50, active:
O=C(Nc1ccc([N+](=O)[O-])cc1Cl)c1cc(Cl)ccc1O 631 nM
CS(=O)(=O)Nc1cccc(-c2cncnc2NCc2ccccc2)c1 398 nM
O=C(Nc1ccccc1)c1cc([N+](=O)[O-])ccc1Cl 6310 nM
C/C(=N\N1CCN(C2c3ccccc3-c3ccccc32)CC1)c1ccncc1 2240 nM
CC(=O)N1N=C(c2cccc([N+](=O)[O-])c2)OC1c1ccc(Cl)cc1Cl (centres undefined) 1260 nM
CCOc1c2ccc(C(=O)NCc3ccc(OC(F)(F)F)cc3)cc2nn1C 15800 nM
Cc1cc(C)n(-c2ccc(C(=O)Nc3cc(C(F)(F)F)ccc3N3CCOCC3)cc2)n1 79.4 nM
CS(=O)(=O)Nc1cccc(-c2cncnc2NCc2cccs2)c1 126 nM
Oc1ccc2ccccc2c1Cc1c(O)ccc2ccccc12 2000 nM
CCn1nc2cc(C(=O)NCC34CC5CC(CC(C5)C3)C4)ccc2c1OC 14100 nM
COc1cccc(-c2cncnc2NCc2cccs2)c1 398 nM
O=C(COc1ccccc1)Nc1cc(C(F)(F)F)ccc1N1CCCC1 14100 nM
N#C/C(=C\c1cc([N+](=O)[O-])c(N2CCCCC2)cc1N1CCCCC1)c1nn(-c2ccccc2)c(N)c1C#N 316 nM

activity, negative = inhibition, inactive:
S=C(S)NCCN1CCNCC1 -16.5% [at 11.4 µM]
CN1CCN(c2nc(-c3cccc(C#N)c3)nc3ccccc23)CC1 -2.12% [at 2.29 µM]
COc1cccc(-c2ccc3ncnc(N(C)C)c3c2)c1 -9.73% [at 2.29 µM]
CNc1nc(-c2ccccc2OC)nc2ccccc12 7.89% [at 2.29 µM]

Reference: PubChem BioAssay AID1851 (National Center for Advancing Translational Sciences (NCATS), 2009)
